The nature of assay [1]: CEETOX_H295R_CORTIC_noMTC: CeeTox H295R High-throughput Steroidogenesis Assay for Corticosterone (CORTIC), maximum tolerated concentration (MTC) filtered results only (AID 2283917; active = hit-call score of the fitted dose curve at least 0.9, where 1 is the maximum; inactive = score below 0.9). Particulars: actives raise or lower the signal. In short, it runs like this: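 H295R, 10 uM forskolin prestim 48 h → test chem (0.1% DMSO final) 48 h → media MTBE extraction → HPLC-MS/MS corticosterone. Bidirectional fit vs DMSO baseline; no MTT-based MTC filtering.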

A short description of assay [2]: CEETOX_H295R_ESTRADIOL_noMTC: CeeTox H295R High-throughput Steroidogenesis Assay for Estradiol, maximum tolerated concentration (MTC) filtered results only (AID 2283919; active = hit-call score of the fitted dose curve at least 0.9, where 1 is the maximum; inactive = score below 0.9). Conditions: actives raise or lower the signal. In outline: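 H295R human adrenal cells pre-stimulated 48 h with 10 uM forskolin, then exposed 48 h to chemical (0.1% DMSO final). Estradiol in medium measured by HPLC-MS/MS after MTBE extraction and dansyl derivatization; bidirectional fit versus DMSO, concentrations not MTT-filtered.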

Assay [3] in a line: CEETOX_H295R_ESTRONE_noMTC: CeeTox H295R High-throughput Steroidogenesis Assay for Estrone, maximum tolerated concentration (MTC) filtered results only (AID 2283921; active = hit-call score of the fitted dose curve at least 0.9, where 1 is the maximum; inactive = score below 0.9). Particulars: actives raise or lower the signal. In outline: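 H295R cells prestimulated 48 h with 10 uM forskolin, then exposed 48 h to chemical in 0.1% DMSO; medium estrone measured by HPLC-MS/MS after MTBE extraction and dansyl derivatization, fitted bidirectionally versus DMSO without MTT-based MTC filtering.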

In assay [4] the target is PGR (gene 5241) (UniProt P06401). In words: TOX21_PR_BLA_Followup_Agonist_ratio: Tox21 HEK293 Progesterone Receptor (PR) Agonism Beta-lactamase Follow-Up Assay, Ratio (AID 2283933). In outline: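 HEK293T PR-UAS-bla, 2% CS-FBS; 6 hr preincubation, cpd/DMSO pinned, 16 hr 37C/5% CO2; LiveBLAzer B/G 2 hr RT; FRET ch2/ch1 ratio, agonist direction vs DMSO. Viability by CellTiter-Glo in same wells.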

The target is the same in assay [5]. In words: TOX21_PR_LUC_Followup_Agonist: Tox21 HEK293 Progesterone Receptor (PR) Agonism Luciferase Follow-Up Assay (AID 2283937; active = hit-call score of the fitted dose curve at least 0.9, where 1 is the maximum; inactive = score below 0.9). In outline:
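Cells: HEK293-PR-A-luc, 3,000/well, 10% charcoal-stripped FBS assay medium. Compound added after 5 h; 16 h, 37C, 0% CO2. ONE-Glo luciferase, luminescence. Positive fit vs DMSO.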

The target of assay [6] is Thyroid hormone receptor alpha (Rattus norvegicus) + Thyroid hormone receptor beta (Rattus norvegicus) (UniProt P18113+P63059). The experiment in a line: TOX21_TR_LUC_GH3_Antagonist_Followup: Tox21 GH3 Thyroid Hormone Receptor Antagonism Luciferase Follow-Up Assay (AID 2283942). In outline: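 Rat pituitary GH3 cells with a TRα/TRβ-driven luciferase reporter, 5 h attachment, then 15 concentrations (92 uM to 5nM final) plus 1.0 nM T3 agonist, 24 h at 37C/5% CO2. ONE-Glo luminescence; signal change fitted against DMSO baseline.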

Assay [7] concerns the target THRA (gene 7067) (UniProt P10827). In words: TOX21_TRA_COA_Antagonist_Followup_ratio: Tox21 Thyroid Hormone Receptor alpha Antagonism through Coactivator Recruitment Follow-Up Assay, Ratio (AID 2283953). From the text: TOX21_TRa_COA_Antagonist_Followup is a secondary assay for specificity for the TOX21_TR_GH3_LUC_Agonist assay. The LanthaScreen TR-FRET TR coactivator assay kits were used to determine TR activity in a cell-free functional assay. A time-resolved fluorescence resonance energy transfer (TR-FRET) signal was indicative of coactivator (SRC-2) recruitment.TOX21_TRA_COA_Antagonist_Followup_ratio is assay component calculated in the TOX21_TRA_COA_Antagonist_Followup assay. The TR-FRET ratio of acceptor emission (ch2) to donor emission (ch1) is indicative of the resonance energy transfer to the fluorescein tag on the coactivator peptide following recruitment to the receptor.Data from the assay component TOX21_TRA_COA_Antagonist_Followup_ratio was analyzed into 1 assay endpoint. This assay endpoint, TOX21_TRA_COA_Antagonist_Followup_ratio, was analyzed in the positive analysis fitting direction relative to DMSO as the negative control and baseline of activity. Using a type of inducible reporter, loss-of-signal activity can be used to understand changes in the reporter gene as they relate to the gene THRA. Furthermore, this assay endpoint can be referred to as a primary readout, because this assay has produced multiple assay endpoints and this ratio serves a reporter gene function to understand target activity. […]

Assay [8] concerns the target THRB (gene 7068) (UniProt P10828). The experiment in a line: TOX21_TRB_BLA_Antagonist_Followup_ratio: Tox21 Thyroid Hormone Receptor beta Antagonism Beta-lactamase (BLA) Follow-Up Assay, Ratio (AID 2283958). An excerpt: The GeneBLAzer TRb-UAS-bla HEK293T assay kit for human TRb (ThermoFisherScientific Catalog No. K1684) was used as a secondary assay for specificity (TRb-bla).This assay contained the ligand-binding domain (LBD) of the human TRb fused to the DNA-binding domain of GAL4 stably integrated in the GeneBLAzer UAS-bla HEK293Tcell line. The reporter gene, b-lactamase, is under the transcriptional control of a UAS that binds the GAL4 DNA-binding domain. A cell viability assay was run in parallel for these cells as well using the CellTiter-Glo viability assay kit.TOX21_TRB_BLA_Antagonist_Followup_ratio is an assay readout measuring reporter gene via receptor activity and designed using inducible reporter (beta lactamase induction) detected with GAL4 b-lactamase reporter gene. The signal is derived from the ratio of cleaved (ch2) to uncleaved (ch1) reporter gene substrate used as the measure of target activity.Data from the assay component TOX21_TRB_BLA_Antagonist_Followup_ratio was analyzed into 1 assay endpoint. This assay endpoint, TOX21_TRB_BLA_Antagonist_Followup_ratio, was analyzed in the positive analysis fitting direction relative to DMSO as the negative control and baseline of activity. Using a type of inducible reporter, loss-of-signal activity can be used to understand changes in the reporter gene as they relate to the gene THRB. […]

Assay [9] can be described thus: TOX21_TRB_BLA_Antagonist_Followup_viability: Viability Assessment in the Tox21 Thyroid Hormone Receptor beta Antagonism Beta-lactamase (BLA) Follow-Up Assay (AID 2283961). In outline: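 In the same wells as the reporter read, cell health was gauged by CellTiter-Glo ATP luminescence, with signal loss indicating reduced viability. Cells had been exposed to test compounds for 18 h.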

The target of assay [10] is THRB (gene 7068) (UniProt P10828). In words: TOX21_TRB_BLA_Agonist_Followup_ratio: Tox21 Thyroid Hormone Receptor beta Agonism Beta-lactamase (BLA) Follow-Up Assay, Ratio (AID 2283954). In short, it runs like this: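 Human TRβ LBD–GAL4 DBD fusion in GeneBLAzer UAS-bla HEK293T cells; 11 concentrations in triplicate, 18 h at 37°C/5% CO2, T3 as agonist control. CCF4-AM substrate 2 h at room temperature; 460:530 nm ratio fitted for gain of signal versus DMSO.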

Results filed as inconclusive are left out. Calls of active or inactive are those of the source. The calls were made as follows, unless noted: active = hit-call score of the fitted dose curve at least 0.9, where 1 is the maximum; inconclusive = response in the unintended direction; inactive = score below 0.9.

THRB (gene 7068), sequence (P10828 whole entry, looked up, the tested form may be a part): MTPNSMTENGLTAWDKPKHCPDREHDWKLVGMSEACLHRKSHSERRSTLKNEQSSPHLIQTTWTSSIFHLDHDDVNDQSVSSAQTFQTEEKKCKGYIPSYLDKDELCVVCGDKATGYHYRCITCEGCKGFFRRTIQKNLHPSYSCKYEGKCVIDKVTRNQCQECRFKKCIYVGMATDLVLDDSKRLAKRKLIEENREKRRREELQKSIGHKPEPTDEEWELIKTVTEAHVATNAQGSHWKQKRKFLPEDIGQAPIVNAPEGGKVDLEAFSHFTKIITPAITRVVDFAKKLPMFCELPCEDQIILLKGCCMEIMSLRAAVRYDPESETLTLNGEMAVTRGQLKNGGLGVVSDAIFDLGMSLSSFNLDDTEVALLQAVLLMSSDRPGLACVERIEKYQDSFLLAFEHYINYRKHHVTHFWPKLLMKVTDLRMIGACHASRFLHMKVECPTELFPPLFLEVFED
PGR (gene 5241), sequence (P06401 whole entry, looked up): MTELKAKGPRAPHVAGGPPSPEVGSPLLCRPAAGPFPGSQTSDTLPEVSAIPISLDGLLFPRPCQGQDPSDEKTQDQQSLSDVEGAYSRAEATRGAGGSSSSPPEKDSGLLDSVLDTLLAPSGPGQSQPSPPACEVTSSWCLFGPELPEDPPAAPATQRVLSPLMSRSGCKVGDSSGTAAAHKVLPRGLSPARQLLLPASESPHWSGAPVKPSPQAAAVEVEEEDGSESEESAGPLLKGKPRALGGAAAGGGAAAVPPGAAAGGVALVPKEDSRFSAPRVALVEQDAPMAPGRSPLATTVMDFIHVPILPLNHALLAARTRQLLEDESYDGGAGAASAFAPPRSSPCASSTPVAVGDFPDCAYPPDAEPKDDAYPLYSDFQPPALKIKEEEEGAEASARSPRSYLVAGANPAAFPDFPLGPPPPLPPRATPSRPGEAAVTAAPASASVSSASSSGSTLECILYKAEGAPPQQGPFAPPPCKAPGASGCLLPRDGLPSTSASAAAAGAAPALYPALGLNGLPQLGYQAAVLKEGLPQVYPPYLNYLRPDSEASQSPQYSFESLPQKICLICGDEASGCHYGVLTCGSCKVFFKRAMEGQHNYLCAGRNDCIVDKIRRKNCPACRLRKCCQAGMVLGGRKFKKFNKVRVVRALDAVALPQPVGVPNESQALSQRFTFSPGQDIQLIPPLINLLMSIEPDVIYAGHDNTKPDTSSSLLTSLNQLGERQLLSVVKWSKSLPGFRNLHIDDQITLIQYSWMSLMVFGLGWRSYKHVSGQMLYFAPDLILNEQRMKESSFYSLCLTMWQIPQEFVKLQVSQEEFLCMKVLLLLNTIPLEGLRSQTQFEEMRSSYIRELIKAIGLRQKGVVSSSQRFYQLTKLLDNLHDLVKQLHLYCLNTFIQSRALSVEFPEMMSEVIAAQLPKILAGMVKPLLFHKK
THRA (gene 7067), sequence (P10827 whole entry, looked up): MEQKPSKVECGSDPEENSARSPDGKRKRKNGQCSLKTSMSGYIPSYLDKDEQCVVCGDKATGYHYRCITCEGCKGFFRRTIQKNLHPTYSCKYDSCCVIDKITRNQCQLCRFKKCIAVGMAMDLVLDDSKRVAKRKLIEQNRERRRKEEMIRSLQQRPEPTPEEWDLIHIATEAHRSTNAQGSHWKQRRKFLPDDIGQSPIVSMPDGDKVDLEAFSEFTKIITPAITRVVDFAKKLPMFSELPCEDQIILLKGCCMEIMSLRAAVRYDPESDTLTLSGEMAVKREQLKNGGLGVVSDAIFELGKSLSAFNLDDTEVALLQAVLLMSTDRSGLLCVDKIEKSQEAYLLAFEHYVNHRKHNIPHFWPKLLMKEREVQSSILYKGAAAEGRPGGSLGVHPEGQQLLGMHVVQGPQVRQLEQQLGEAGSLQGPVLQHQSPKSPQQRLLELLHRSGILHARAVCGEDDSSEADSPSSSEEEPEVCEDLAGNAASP

Take `CC=Cc1ccc(OC)c(OC)c1`: the half-maximal activity concentration (AC50) in [1] was 39.5 µM (active).

In the case of `COc1ccc(OC)c(N=Nc2c(O)ccc3ccccc23)c1`, the result in [1] was inactive.

For the compound `O=C(Nc1ccc2c(O)c(N=Nc3ccc(N=Nc4ccc(S(=O)(=O)O)cc4)cc3)c(S(=O)(=O)O)cc2c1)c1ccccc1`, the call in assay [2] and in assay [3] was inactive.

For the compound `O=C(Nc1ccc2c(c1)Cc1ccccc1-2)C(F)(F)F`, the outcome in assay [4] and in assay [5] was inactive.

As for `Oc1c(Cl)cc(Cl)c(Cl)c1Cc1c(O)c(Cl)cc(Cl)c1Cl`, the AC50 in assay [6] is 12.7 µM (active); in assay [8], 20 µM (active); in assay [9] it was 8.64 µM (active). The outcome in [7] was inactive.

With `OCCCCC(O)CO` (configuration not stated), in assay [10], the result was inactive.

Consider `C[C@H](CCC(=O)NCC(=O)O)[C@H]1CC[C@H]2[C@@H]3[C@H](O)C[C@@H]4C[C@H](O)CC[C@]4(C)[C@H]3C[C@H](O)[C@]12C`, for which the result in assay [10] was inactive.

For the origin of these results see PubChem BioAssay (EPA / NIEHS).
